DRD3 antagonist – blocks the human D3 dopamine receptor; P35462; D3R cells, DiscoveRx beta-arrestin luminescence, antagonist mode; stronger effect = lower value; max response, negative = inhibition, %; 360,000 compounds, 2.5% hits; AID 652054; in the data active means max response below about -50%; inconclusive means no clear call, values can overlap the other calls; further: on the % scale 0 is the no-effect control and ±100 the full control effect
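Cells plated overnight at 1500 cells/well, then exposed to library compounds with dopamine controls for 90 minutes at 37 degrees C. DiscoveRx reagent added for 30–60 minutes at room temperature; luminescence read, quantitative HTS format.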
D1 potentiator – enhances dopamine response at the human D1 receptor | HEK293 TREx D1 cells, calcium flux, dopamine EC20 potentiation | 360,000 compounds, 0.036% hits | potentiation, % at 10 µM | AID 504651; in the data active means potentiation above about 30%; further: 0% is about no effect
D3 ag – D3 dopamine receptor (human) agonism; max activation, %; P35462; AID 652048; 410,000 compounds, 0.58% hits; D3R DiscoveRx beta-arrestin cells, luminescence, 90 min; in the data active means max activation above about 30%; further: 0% is about no effect
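Cells at 1500/well, incubated overnight, then treated with pinned compounds (dopamine as control) for 90 min at 37 degrees C. DiscoveRx reagent added for 30 - 60 minutes at room temperature; luminescence read.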
D1 agonist – agonists of human D1 dopamine receptor. 360,000 compounds, 1% hits. P21728. activation, % at 2 µM. HEK293 T-REx D1 cells, calcium flux, agonist mode; in the data active means activation above about 30%; further: 0% is about no effect
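Tetracycline-induced HEK293 TREx D1 cells, force-coupled to calcium signalling, were dye-loaded with a no-wash calcium kit. Compound was pin-added after a 10 s baseline. Fluorescence was read kinetically at 1 cycle/s for 180 s, with calcium rises flagged as agonism.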
D1 antag – human D1 dopamine receptor antagonism. HEK293 TREx D1 cells, calcium flux, dopamine EC80; stronger effect = lower value. activity change, negative = inhibition, % at 10 µM. AID 504652. 360,000 compounds, 3.2% hits; in the data active means activity change below about -30%; further: on the % scale 0 is the no-effect control and ±100 the full control effect
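Using tetracycline-induced force-coupled D1 Hek293 cells and a calcium dye, signals were followed for 180 s after compound, then for 180 s after EC80 dopamine, to detect inhibitors.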
ERG Ets-DNA blk – ERG Ets/DNA interaction inhibition | P11308 | fluorescence polarization, His-ERG Ets domain / labelled DNA | Potency, µM (highest dose often 76.9 µM), without a hit: at the top dose FP activity, negative = inhibition, actives largely listed as inhibitors | 370,000 compounds, 0.028% hits | AID 624246; active means well fitted inhibition curve with a large enough effect in the polarisation, with a control signal flat; inconclusive means small, poorly fitted or top-dose-only effect, or effect the other way, or a change in a side signal; inactive means no such curve, though single readings can be large or run the other way; the % refers to the polarisation;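 further: polarization taken with two DNA probes labelled with fluorescein and Texas red; potency means the concentration at half of the fitted maximal effect; % of control where 0% means no effect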
Target sequence (P11308 whole entry, looked up, the tested form may be a part): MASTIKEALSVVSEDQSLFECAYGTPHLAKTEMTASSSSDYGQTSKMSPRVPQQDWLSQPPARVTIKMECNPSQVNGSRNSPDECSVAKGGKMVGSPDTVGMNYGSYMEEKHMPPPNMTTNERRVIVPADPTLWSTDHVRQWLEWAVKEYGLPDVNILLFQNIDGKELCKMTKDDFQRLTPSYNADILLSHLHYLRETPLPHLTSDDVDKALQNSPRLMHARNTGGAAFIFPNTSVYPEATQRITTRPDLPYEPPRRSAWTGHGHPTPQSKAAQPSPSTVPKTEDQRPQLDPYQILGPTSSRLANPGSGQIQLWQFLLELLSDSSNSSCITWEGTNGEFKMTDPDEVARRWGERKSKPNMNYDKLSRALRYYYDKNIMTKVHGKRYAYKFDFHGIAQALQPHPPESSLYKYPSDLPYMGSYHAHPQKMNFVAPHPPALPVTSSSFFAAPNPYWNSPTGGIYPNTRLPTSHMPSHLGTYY
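His-tagged ERG Ets domain (1 uM in the protein solution; 300mM KCl, 50mM Tris-HCl, 1mM EDTA, 1mM DTT, pH 7.5) received compound, then a probe mix of 5 nM fluorescein-DNA and 100nM Texas-615-DNA. Fluorescence polarization was read for both dyes.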
* marks the source's active call; other numbers are inactive results. Sampled rows, rich in hits. Any-hit rate of the full collection: about 6.1%.

Screening Cc1cc2nc(-c3ccc[nH]c3=O)n(Cc3ccc(F)cc3)c2cc1C returned DRD3 antagonist inconclusive, D1 potentiator -0.7, D3 ag -13.3, D1 agonist 3.8, D1 antag -10.8 and ERG Ets-DNA blk -3.8%.
Screening COCCCNc1nc2c(S(=O)(=O)c3ccc(C)c(C)c3)nnn2c2ccc(Cl)cc12 returned D1 potentiator -7.0, D3 ag -0.7, D1 agonist 2.5, D1 antag -66.0* and ERG Ets-DNA blk -0.9%.
`CSCCC(NS(=O)(=O)c1ccc2[nH]c(=O)c(=O)[nH]c2c1)C(=O)O` (stereo not drawn) gave DRD3 antagonist 3.8, D1 potentiator -1.0, D3 ag -2.7, D1 agonist 4.1, D1 antag -5.0 and ERG Ets-DNA blk -0.2%.
Screening CSc1cc(C)nc(N(C)C(C)=O)n1 returned DRD3 antagonist -9.6, D1 potentiator 2.9, D3 ag -12.4, D1 agonist 2.3, D1 antag -4.1 and ERG Ets-DNA blk 4.1%.
`COc1ccc(OC)c(N/C(=N/C(=S)Nc2ccccc2)Nc2nc(C)cc(C)n2)c1` gave DRD3 antagonist 16.9, D1 potentiator -8.2, D3 ag 0.5, D1 agonist 1.7, D1 antag -30.9* and ERG Ets-DNA blk -4.4%.
CC(Oc1ccc(Cl)cc1Cl)C(=O)NCCN1CCOCC1 (stereo not drawn) was read as DRD3 antagonist 27.2, D1 potentiator -7.7, D3 ag -0.9, D1 agonist 3.9, D1 antag 15.8 and ERG Ets-DNA blk -0.9%.
Screening CC1(Oc2cccc(F)c2)CCN(Cc2ccc(-c3ccccn3)cc2)C1 (stereo not drawn) returned DRD3 antagonist -67.2* and D3 ag -26.6.
`Cc1c(-c2cc(C(=O)O)on2)cnn1C` gave DRD3 antagonist -21.6, D1 potentiator 8.4, D3 ag -4.2, D1 agonist 2.4, D1 antag -3.8 and ERG Ets-DNA blk 2.6%.
Screening Cc1ccc(Cc2cnc(NC(=O)c3ccco3)s2)cc1 returned DRD3 antagonist -21.0, D1 potentiator -1.6, D3 ag -13.0 and D1 agonist 1.9.
CNC(=S)Nc1cccc(-c2cnc3ccccc3n2)c1 was read as DRD3 antagonist -73.7*, D1 potentiator -12.8, D3 ag -12.1, D1 agonist -0.1, D1 antag -9.1 and ERG Ets-DNA blk 5.6%.
For N#CC1(c2ccccc2)CCC(NCCc2ccccc2)CC1 (stereo not drawn) the results were DRD3 antagonist -53.7*, D1 potentiator -10.8, D3 ag -17.9, D1 agonist 10.2, D1 antag 4.5 and ERG Ets-DNA blk -9.1%.
`c1ccc(N2CCN(c3nc(NCc4ccco4)c4ccccc4n3)CC2)cc1` gave DRD3 antagonist -20.7, D1 potentiator -16.5, D3 ag -16.6, D1 agonist 1.2, D1 antag -77.6* and ERG Ets-DNA blk -14.0%.
Cc1ccc(C)c(N2CCN(C(=O)CN3C(=O)c4ccccc4C3=O)CC2)c1 was read as DRD3 antagonist 11.5, D1 potentiator -4.8, D3 ag 6.3, D1 agonist 5.9, D1 antag -34.6* and ERG Ets-DNA blk 5.8%.
`Fc1ccc(C(c2nnnn2Cc2ccco2)N2CCN(C3CCCCC3)CC2)cc1` (stereo not drawn) gave DRD3 antagonist inconclusive, D1 potentiator -8.9, D3 ag -0.7, D1 agonist 2.3, D1 antag -15.7 and ERG Ets-DNA blk 3.4%.
COc1ccccc1OC(C)C(=O)Nc1ccc2c(c1)OCCO2 (stereo not drawn) was read as DRD3 antagonist 15.1, D1 potentiator -11.4, D3 ag 1.1, D1 agonist 6.6, D1 antag 13.6 and ERG Ets-DNA blk -0.6%.
Screening Oc1ccc(CN2CCN(Cc3ccccc3)CC2)c2cccnc12 returned DRD3 antagonist -58.1*, D1 potentiator 1.1, D3 ag -16.0, D1 agonist 1.8, D1 antag 9.6 and ERG Ets-DNA blk -0.2%.
For CCC(CC)C(=O)Nc1c2c(nn1-c1ccc(F)cc1)CS(=O)(=O)C2 the results were DRD3 antagonist 9.5, D1 potentiator -12.3, D3 ag -2.6, D1 agonist 1.8, D1 antag -90.9* and ERG Ets-DNA blk 5.7%.
For COc1cc(C(c2c(C)[nH][nH]c2=O)c2c(C)[nH][nH]c2=O)ccc1OS(=O)(=O)c1ccccc1 the results were DRD3 antagonist 6.2, D1 potentiator -3.8, D3 ag -1.6, D1 agonist 1.5, D1 antag 5.6 and ERG Ets-DNA blk -7.1%.
`COc1ccc(C#Cc2ccc(C3=CC(=O)CC(C)(C)C3=O)cc2)cc1` gave DRD3 antagonist 5.2 and D3 ag 5.3.
For Cc1cccc2cc(C#N)c(SCC#N)nc12 the results were DRD3 antagonist -3.1, D1 potentiator 1.9, D3 ag -1.1, D1 agonist 32.0*, D1 antag 9.4 and ERG Ets-DNA blk 0.7%.
Screening O=C(O)c1cc2cc(Cl)ccc2oc1=O returned DRD3 antagonist -27.6, D1 potentiator -2.9, D3 ag 34.1*, D1 agonist 1.8, D1 antag -13.3 and ERG Ets-DNA blk -9.9%.
`CCOc1nc(CC(C)C)c2c(c1C#N)CC(C)(C)OC2` gave DRD3 antagonist -12.4, D1 potentiator 8.8, D3 ag 1.9, D1 agonist 2.4, D1 antag 5.0 and ERG Ets-DNA blk -8.1%.
OCc1cn(-c2ccccc2)nc1-c1ccc2c(c1)OCCO2 was read as DRD3 antagonist 27.8, D1 potentiator -0.1, D3 ag 0.5, D1 agonist 1.0, D1 antag -6.6 and ERG Ets-DNA blk -8.3%.
Screening COc1cc(OC)cc(-c2c(Sc3ccccc3)c3cc(-c4cnc(OC)nc4)ccc3n2C)c1 returned DRD3 antagonist inconclusive and D3 ag 40.0*.
COc1ccc(N2CCN(CCNC(=O)Nc3cc(Cl)ccc3OC)CC2)cc1 was read as DRD3 antagonist inconclusive, D1 potentiator -16.3, D3 ag -3.5, D1 agonist 44.4*, D1 antag -18.2 and ERG Ets-DNA blk 6.6%.
Cn1c(N)c(C(=O)COC(=O)c2cc(C3CC3)nc3ccccc23)c(=O)n(Cc2ccccc2)c1=O was read as DRD3 antagonist 3.2, D1 potentiator -7.0, D3 ag 35.8*, D1 agonist 3.5, D1 antag -5.3 and ERG Ets-DNA blk 7.5%.
CC1CCN(C(=O)CCc2nc3cc(S(=O)(=O)N(C)C)ccc3n2C)CC1 was read as DRD3 antagonist 20.2, D1 potentiator 11.1, D3 ag 2.9, D1 agonist -0.4, D1 antag -32.5* and ERG Ets-DNA blk -3.0%.
For CN(CCc1ccccn1)C1CCCN(S(=O)(=O)c2ccccc2)C1 (stereo not drawn) the results were DRD3 antagonist -2.5, D1 potentiator -11.5, D3 ag -3.2, D1 agonist 2.7, D1 antag 12.1 and ERG Ets-DNA blk -2.9%.
`Cc1cc(=O)n(CC=C(Cl)Cl)c2ccccc12` gave DRD3 antagonist inconclusive, D1 potentiator -1.4, D3 ag -0.9, D1 agonist 0.4, D1 antag 31.7 and ERG Ets-DNA blk -2.9%.

High-throughput results deposited in PubChem by National Center for Advancing Translational Sciences (NCATS).
